# Screening results deposited in PubChem BioAssay by several laboratories.
# PfGluPho inh = PfG6PD (Plasmodium falciparum) enzyme inhibition | PfGluPho enzyme, NADPH resazurin-diaphorase fluorescence | inhibition, % at 20 µM | 0.78% of 350,000 active | AID 504690;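 active = inhibition reaching at least a set limit at 20 µM in the primary screen, cut at about 59% in these data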;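 note: 0% = DMSO wells with substrate and 100% = DMSO wells lacking glucose-6-phosphate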
# APOBEC3G inh = APOBEC3G (human) deaminase inhibition | Q9HC16 | recombinant A3G, ssDNA deamination FAM/TAMRA fluorescence | inhibition, % at 20 µM | 0.28% of 330,000 active | AID 493012;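 active = inhibition of at least 40% at 20 µM, with no more than 30% in the related APOBEC3A deaminase screen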;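 note: plate controls were DMSO wells with A3G for no effect and wells lacking A3G enzyme for full effect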
# Target sequence (Q9HC16 whole entry, looked up): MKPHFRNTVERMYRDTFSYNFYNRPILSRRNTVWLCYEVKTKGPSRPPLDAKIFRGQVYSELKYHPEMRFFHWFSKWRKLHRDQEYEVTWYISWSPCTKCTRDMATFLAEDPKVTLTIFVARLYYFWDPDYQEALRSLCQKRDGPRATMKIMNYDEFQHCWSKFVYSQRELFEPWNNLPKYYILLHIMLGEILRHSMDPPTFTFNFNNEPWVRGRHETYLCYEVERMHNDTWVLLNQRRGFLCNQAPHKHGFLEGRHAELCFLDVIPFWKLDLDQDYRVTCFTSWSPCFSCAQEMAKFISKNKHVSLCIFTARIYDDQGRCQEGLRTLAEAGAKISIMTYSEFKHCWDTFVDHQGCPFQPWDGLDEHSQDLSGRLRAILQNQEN
# PfM18AAP inh-1 = blocks P. falciparum M18 aspartyl aminopeptidase. recombinant PfM18AAP, H-Glu-NHMec fluorogenic cleavage. inhibition, % at 7.35 µM. 1.2% of 290,000 active. AID 1822;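 active = inhibition above the campaign mean inhibition over all tested compounds plus 3 SD, cut at about 28% in these data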;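 note: 0% = plate median of test compound wells and 100% = 2 mM ZnCl2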
# APOBEC3A inh = blocks human APOBEC3A ssDNA deamination; P31941; recombinant A3A, FAM/TAMRA ssDNA deamination fluorescence; inhibition, % at 20 µM; 0.41% of 330,000 active; AID 493011;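 active = at least 40% inhibition at 20 µM here, with at most 30% in a related deaminase screen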;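 note: plate controls were A3A with DMSO for no effect and wells lacking A3A enzyme for full effect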
# Yeast superoxide = lowers age-related superoxide in aged yeast cells; superoxide response (% of plate mean), % at 10 µM; AID 2690; 0.18% of 330,000 active; S. cerevisiae aged cells, superoxide DHE fluorescence; active compounds read low;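 active = superoxide response under a set limit, about three screen SD below normal, cut at about 65% in these data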;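 note: yeast aged for seven days with compound at 30 °C before DHE staining; 100% = average MFI of all compound-treated wells on the plate with controls excluded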
# PfM18AAP inh-2 = confirmation of Plasmodium falciparum M18 aspartyl aminopeptidase inhibitors. shares compounds with PfM18AAP inh-1. recombinant PfM18AAP, H-Glu-NHMec fluorogenic cleavage. inhibition, % at 7.35 µM. 28% of 2,400 active;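 active = mean inhibition over replicate wells above the hit cutoff set for the earlier primary screen, cut at about 29% in these data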;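 note: 0% = median of test compound wells and 100% = 2 mM ZnCl2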
# CTSL1 confirm = counter-screen for PFM18AAP inhibitors: confirmation of human cathepsin L inhibitors; shares compounds with PfM18AAP inh-1; purified cathepsin L1, Z-Leu-Arg-MCA fluorescence; inhibition, % at 5.96 µM; 2,400 tested, under 10 active;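 active = average inhibition across replicates above the hit cutoff set in the earlier primary screen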;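 note: 0% = median of test compound wells and 100% = Z-Phe-Ala-diazomethylketone 1 µM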
# Target sequence (P07711 whole entry, looked up): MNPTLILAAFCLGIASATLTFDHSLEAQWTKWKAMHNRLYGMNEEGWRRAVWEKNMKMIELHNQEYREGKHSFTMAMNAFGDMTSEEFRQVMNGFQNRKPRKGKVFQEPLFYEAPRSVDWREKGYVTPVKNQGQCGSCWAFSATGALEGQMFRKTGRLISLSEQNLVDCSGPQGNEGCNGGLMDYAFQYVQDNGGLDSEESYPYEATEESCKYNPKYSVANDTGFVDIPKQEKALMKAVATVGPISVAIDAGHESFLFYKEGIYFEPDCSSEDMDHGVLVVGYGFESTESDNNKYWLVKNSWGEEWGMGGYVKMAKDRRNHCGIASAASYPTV
# * hit, by the source's call; x = not tested or not shown. Shown are actives, neighbours in structure and some others; about 2.4% of the full set was active somewhere.
SMILES,PfGluPho inh,APOBEC3G inh,PfM18AAP inh-1,APOBEC3A inh,Yeast superoxide,PfM18AAP inh-2,CTSL1 confirm
COc1ccc(-n2nnnc2SCC(=O)c2ccc(O)c(O)c2)cc1,-54.1,-1.9,35.3*,0.3,77.5,30.4*,-3.5
Cc1ccc(Cl)c(NC(=O)COC(=O)c2nn(-c3ccccc3)cc2O)c1Cl,4.9,-6.3,x,-5.2,129.2,x,x
COc1ccc(NC(=O)C(=O)NCCC2CCCCN2S(=O)(=O)c2ccccc2)cc1 (stereo unspecified),13.6,-7.4,x,-1.2,95.2,x,x
O=C(Nn1cnnc1)c1cccc(S(=O)(=O)N2CCOCC2)c1,5.0,-10.5,38.2*,-6.7,110.2,32.9*,-0.5
Cc1ccc(C(=O)Nc2ccc(O)cc2C(=O)O)cc1C,55.9,-6.3,5.7,-4.4,109.7,x,x
O=C(O)C(c1ccccc1)N1C(=O)/C(=C\c2ccc(O)c(O)c2)SC1=S (stereo unspecified),-17.8,-2.6,49.5*,0.3,104.8,28.2*,-2.1
N#CC1=C(N)SC(N)=C(C#N)C1c1cccc(Oc2ccccc2)c1,-16.6,-12.0,3.3,-6.6,94.5,x,x
COc1ccc(/C=N/Nc2nccnc2Cl)cc1,-4.4,-3.1,35.6*,-1.4,99.4,-37.5,5.1
CC(C)(C)c1cc[n+](-c2[nH]c(=O)sc2/C=N/NC([S-])=Nc2ccccc2)cc1,31.0,-7.8,35.0*,-7.7,97.6,5.2,3.3
O=[N+]([O-])c1ccc(NN=Cc2ccc(O)cc2O)nc1,4.2,x,x,x,x,x,x
N#C/C(=C\c1ccc(-c2ccccc2)o1)C(=O)Nn1cnnc1,11.5,-0.9,63.3*,-6.9,97.4,54.3*,6.0
Cc1cccc(/C=C/C(=O)c2cc(Br)ccc(=O)c2O)c1,35.1,7.3,49.4*,19.2,119.8,-21.4,4.5
CN(c1ccc(C(=O)Nc2cccc([N+](=O)[O-])c2)cc1)S(C)(=O)=O,48.5,-15.6,-10.9,-5.1,94.6,x,x
CCC(NC(=O)Nc1ccc(O)cc1)(C(F)(F)F)C(F)(F)F,26.0,-8.0,39.2*,-2.0,91.0,-88.3,-1.1
Cc1c(C(=O)O)cccc1N1C(=O)Nc2ccccc2N1O,3.6,0.0,21.4,-0.2,101.9,x,x
C[C@]12c3[nH]c4ccc(Cl)cc4c3CCN1C(=O)[C@@H](CC(=O)NCCc1ccccn1)C[C@@H]2C(=O)N1CCCCC1,4.1,-3.2,x,-1.4,93.0,x,x
CC(=O)Nc1ccc(-n2cc(-c3ccccc3)[nH]c2=S)cc1,51.7,32.0,64.2*,-5.9,94.6,57.6*,2.1
CCCC(=O)Nc1cccc(NC(=O)c2cccc([N+](=O)[O-])c2C)c1,-5.9,-1.3,7.5,0.2,93.6,x,x
Oc1c(Br)cccc1/C=N/c1ncn[nH]1,0.7,-12.0,62.6*,-5.7,95.0,55.1*,-0.7
CN1CCN(/C=N/c2sc3c(c2C#N)CCCCC3)CC1,6.0,-1.9,5.0,-13.5,96.5,x,x
Nn1c(SCc2cccc(Br)c2)nnc1-c1cccnc1,12.2,-9.0,-1.7,-2.7,106.9,x,x
CC[n+]1c(/C=C(/C)SC)sc2ccccc21,17.2,-3.6,48.9*,-0.4,101.5,-51.7,-3.6
CCOC(=O)c1c(C2COc3ccccc3O2)csc1N (stereo unspecified),-4.5,-10.0,59.7*,-9.7,100.2,-56.6,0.2
O=C1c2ccc([N+](=O)[O-])cc2NC(c2ccco2)N1/N=C/c1ccco1 (stereo unspecified),53.0,-5.6,40.2*,5.6,107.3,-10.3,0.3
OC(c1nc2ccccc2[nH]1)C(O)c1nc2ccccc2[nH]1 (stereo unspecified),13.1,-0.2,0.1,0.7,102.4,x,x
SMILES,PfGluPho inh,APOBEC3G inh,PfM18AAP inh-1,APOBEC3A inh,Yeast superoxide,PfM18AAP inh-2,CTSL1 confirm
Cc1cccc2sc(NNC(=O)C3=COCCO3)nc12,-9.5,0.5,43.0*,-0.5,88.1,18.2,2.0
Cc1onc(-c2c(Cl)cccc2Cl)c1NC(=O)NNc1ccccn1,-3.7,-4.3,40.4*,-0.2,115.4,13.0,3.1
COc1ccc(OCC(=O)OCC(=O)Nc2ccc3[nH]c(=O)[nH]c3c2)cc1,6.7,1.5,x,23.7,98.5,x,x
COc1ccccc1N(CC(=O)N1CCCC1)S(=O)(=O)c1cc([N+](=O)[O-])ccc1Cl,-3.1,-10.5,x,-3.9,129.1,x,x
COc1cc(OC)cc(C(=O)NNC(=O)CN2C(=O)NC(C)(c3ccc(C)cc3)C2=O)c1 (stereo unspecified),-4.0,-7.8,x,-4.7,86.3,x,x
CCOC(=O)c1[nH]c(C=O)c(C(=O)OCC)c1C,1.2,-8.2,4.7,-3.9,96.7,x,x
CCCNC(=O)C(Cc1ccccc1F)NC(=O)c1ccc(C#N)cc1 (stereo unspecified),-11.3,-8.5,x,-2.5,99.8,x,x
Cc1ccc2nc(SCC(=O)c3ccc4c(c3)OCO4)[nH]c2c1,55.7,-4.6,3.4,-4.7,91.5,x,x
COc1cc(NC(=O)c2cc3c(=O)n(C)c4ccccc4c3n2C)cc(OC)c1OC,6.9,1.7,3.7,4.0,111.3,x,x
O=C(CSc1nc2cc(Cl)ccc2o1)NC1CC1,12.6,-4.5,x,-0.8,86.3,x,x
CC1CCC(C(C)C)C2=C1C(C#N)(C#N)C(C#N)(C#N)C(c1ccccc1)N2 (stereo unspecified),42.5,-7.0,35.8*,-4.3,111.3,-32.4,-1.7
O=C(N/N=C/c1ccc(O)c(O)c1)c1cc(-c2ccccc2)nc2ccccc12,-2.6,-6.2,61.3*,-3.0,93.7,47.9*,-5.0
Cc1nonc1C(=O)N/N=C/c1ccc(O)c(O)c1,4.3,-6.8,66.2*,-1.7,98.6,65.6*,-0.9
CNC(=S)N/N=C/c1ccc(N(C)C)cc1,10.7,-4.2,6.7,-2.4,98.8,x,x
COc1ccc(N/C=C2\C(=O)CCc3c2oc2cc(Cl)c(O)c(Cl)c32)cc1,26.4,-6.1,23.4,-1.8,103.5,9.6,-1.9
Cc1ccc(S(=O)(=O)NCCC(=O)N2CCN(c3cccc(Cl)c3)CC2)cc1C,1.0,10.0,5.9,3.5,110.1,x,x
O=C(CSc1nc2ncccc2[nH]1)NCc1ccco1,20.7,-2.5,27.4,-1.9,100.5,x,x
O=C(Cc1nnc(NC(=O)c2ccccc2)s1)N/N=C\c1ccc(O)c(O)c1,-1.7,-1.5,56.8*,-1.8,99.7,37.5*,-0.2
O=C(COc1ccc(C(=S)N2CCOCC2)cc1Cl)Nc1ccccc1Cl,2.3,24.9,42.2*,-3.8,90.9,-18.7,0.7
O=c1cc(CN2CCOCC2)c2ccc(O)c(O)c2o1,-9.6,-1.5,35.7*,-3.1,97.9,9.2,-4.4
Nc1c(S(=O)(=O)c2cccc(Cl)c2)c2nc3ccccc3nc2n1/N=C/c1ccc(O)c(O)c1,x,-0.8,43.8*,7.6,110.7,12.2,-3.5
CCCCn1c(N)c(N(CC)C(=O)c2ccc(C)cc2)c(=O)[nH]c1=O,-8.4,0.6,-16.2,-1.7,108.2,x,x
COC(=O)CSc1nnc2n1C(C)(C)Cc1ccccc1-2,-16.1,-2.0,2.1,-0.5,105.0,x,x
C=CCc1c(C)nc(-c2ccccc2)nc1N/N=C(\C)c1ccc(N)cc1,3.4,0.5,52.1*,0.9,89.3,14.3,-2.7
OC(Cn1cnnc1)c1ccccc1 (stereo unspecified),-0.7,-8.0,79.0*,1.7,93.8,76.2*,-2.8
N#Cc1ccc(C(=O)Nn2cnnc2)cc1,-9.3,-8.0,45.0*,-4.0,86.8,27.0,-3.1
